Holding throughout (parameters): scale not given: direction of the effect not stated beside the values
Test [1] addresses Protein translocase subunit SecA (Escherichia coli (strain K12)) (UniProt P10408). The test is described as follows: Assay to Identify E. coli SecA ATPase Inhibitors. It counts as functional. The conditions noted are these: 30 µM.
For test [2], the target named is T1, Ubiquitin-activating enzyme e1, putative (Leishmania donovani (strain BPK282A1)) (UniProt E9BSI1).
T1 sequence (whole entry): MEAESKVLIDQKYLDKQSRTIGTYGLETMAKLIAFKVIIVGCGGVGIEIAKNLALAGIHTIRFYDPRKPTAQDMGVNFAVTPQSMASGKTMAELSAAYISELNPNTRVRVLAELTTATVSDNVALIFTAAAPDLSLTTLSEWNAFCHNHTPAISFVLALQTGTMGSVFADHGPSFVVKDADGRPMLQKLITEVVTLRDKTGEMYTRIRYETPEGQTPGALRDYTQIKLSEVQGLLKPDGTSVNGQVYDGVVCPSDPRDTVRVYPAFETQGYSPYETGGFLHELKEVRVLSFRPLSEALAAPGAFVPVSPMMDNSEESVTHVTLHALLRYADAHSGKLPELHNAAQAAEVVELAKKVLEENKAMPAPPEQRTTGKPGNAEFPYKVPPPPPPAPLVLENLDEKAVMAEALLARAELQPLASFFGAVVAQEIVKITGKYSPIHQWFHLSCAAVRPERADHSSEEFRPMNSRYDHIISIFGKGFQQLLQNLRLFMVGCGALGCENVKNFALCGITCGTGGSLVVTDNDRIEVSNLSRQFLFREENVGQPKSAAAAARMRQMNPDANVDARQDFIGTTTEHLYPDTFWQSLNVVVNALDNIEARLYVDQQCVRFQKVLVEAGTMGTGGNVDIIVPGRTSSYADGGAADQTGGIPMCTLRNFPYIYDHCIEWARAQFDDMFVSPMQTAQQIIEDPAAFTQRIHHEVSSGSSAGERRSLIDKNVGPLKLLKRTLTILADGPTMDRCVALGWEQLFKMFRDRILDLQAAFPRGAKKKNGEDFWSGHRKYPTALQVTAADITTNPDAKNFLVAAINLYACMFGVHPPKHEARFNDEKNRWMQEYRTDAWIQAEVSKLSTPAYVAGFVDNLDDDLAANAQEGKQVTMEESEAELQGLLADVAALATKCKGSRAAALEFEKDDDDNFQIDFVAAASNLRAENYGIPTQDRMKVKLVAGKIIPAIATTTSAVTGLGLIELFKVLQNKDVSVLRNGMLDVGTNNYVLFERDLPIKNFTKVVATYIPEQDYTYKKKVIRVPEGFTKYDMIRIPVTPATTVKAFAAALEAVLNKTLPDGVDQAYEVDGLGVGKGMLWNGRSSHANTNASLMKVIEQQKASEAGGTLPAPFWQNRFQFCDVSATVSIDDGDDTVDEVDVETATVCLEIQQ
The test is described as follows: Leishmania donovani Ubiquitin Activating Enzyme (LdE1). It counts as functional. The conditions noted are these: 30 µM.

In test [3] the target is AMP-activated protein kinase, AMPK (Homo sapiens) (UniProt P54646+O43741+P54619+Q9UGJ0+Q9Y478+Q13131+Q9UGI9). Description: AMP-dependent Kinase enzyme assay. An in vitro enzyme assay that detects ADP turnover that is directly proportional to AMPK activity. This uses naive AMPK that is activated during the assay with MK-8722. It is filed as functional. The settings on record: 30 µM.

Test [4] addresses Sialic acid-binding Ig-like lectin 9 (Homo sapiens) (UniProt Q9Y336). Description: Hs-Siglec9 ALPHAscreen SOP 20170721. The settings on record: 10 µM.
A further test concerns Trypanosoma cruzi. Description: Trypanosoma cruzi phosphomannomutase and mannose-1-phosphate guanylyltransferase assay. It is filed as functional. The settings on record: 10 µM.
In test [5] the target is T2, Arginase-2, mitochondrial (Homo sapiens) (UniProt P78540).
T2 sequence (whole entry): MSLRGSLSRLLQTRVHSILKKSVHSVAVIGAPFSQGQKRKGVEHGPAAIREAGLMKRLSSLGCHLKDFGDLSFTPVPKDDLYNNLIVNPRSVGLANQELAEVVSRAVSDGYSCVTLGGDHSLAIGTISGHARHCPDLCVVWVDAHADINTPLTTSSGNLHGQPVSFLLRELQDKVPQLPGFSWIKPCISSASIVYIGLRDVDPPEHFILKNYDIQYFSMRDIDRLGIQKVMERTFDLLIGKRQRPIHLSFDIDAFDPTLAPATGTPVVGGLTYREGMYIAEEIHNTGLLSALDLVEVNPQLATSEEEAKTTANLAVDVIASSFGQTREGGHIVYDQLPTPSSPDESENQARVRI
Description: in vitro enzyme assay to detect the production of urea directly proportional to the activity of Arginase II. Note: in the data most compounds retested in dose-response had high values. It is filed as functional.

The target in test [6] is T3, Proteasome subunit beta (Trypanosoma cruzi) (UniProt O96673).
T3 sequence (whole entry): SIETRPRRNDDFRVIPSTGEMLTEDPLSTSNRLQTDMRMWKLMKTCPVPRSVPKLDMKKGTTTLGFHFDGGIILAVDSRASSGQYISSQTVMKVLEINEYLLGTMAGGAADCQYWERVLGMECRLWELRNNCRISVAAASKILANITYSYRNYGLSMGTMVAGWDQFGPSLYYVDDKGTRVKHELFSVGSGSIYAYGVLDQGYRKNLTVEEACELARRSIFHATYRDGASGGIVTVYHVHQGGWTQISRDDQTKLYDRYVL
Description: Trypanosoma cruzi proteasome chymotrypsin-like activity (TcProtChymo) assay. Note: in the data most compounds retested in dose-response had high values. It counts as functional. The settings on record: 9.37 µM.

The species entered for another test is Homo sapiens. Description: To identify inhibition of the IFN signalling (Jak-Stat) pathway via expression of an eGFP reporter gene under the control of an IFN-stimulated response element (ISRE) containing MxA promoter. It counts as functional. The conditions noted are these: 30 µM. For orientation: A reporter such as luciferase makes a cellular process visible.

Test [7] has as its target T4, Tyrosyl-tRNA synthetase, putative (Trypanosoma cruzi (strain CL Brener)) (UniProt Q4DSP6).
T4 sequence (whole entry): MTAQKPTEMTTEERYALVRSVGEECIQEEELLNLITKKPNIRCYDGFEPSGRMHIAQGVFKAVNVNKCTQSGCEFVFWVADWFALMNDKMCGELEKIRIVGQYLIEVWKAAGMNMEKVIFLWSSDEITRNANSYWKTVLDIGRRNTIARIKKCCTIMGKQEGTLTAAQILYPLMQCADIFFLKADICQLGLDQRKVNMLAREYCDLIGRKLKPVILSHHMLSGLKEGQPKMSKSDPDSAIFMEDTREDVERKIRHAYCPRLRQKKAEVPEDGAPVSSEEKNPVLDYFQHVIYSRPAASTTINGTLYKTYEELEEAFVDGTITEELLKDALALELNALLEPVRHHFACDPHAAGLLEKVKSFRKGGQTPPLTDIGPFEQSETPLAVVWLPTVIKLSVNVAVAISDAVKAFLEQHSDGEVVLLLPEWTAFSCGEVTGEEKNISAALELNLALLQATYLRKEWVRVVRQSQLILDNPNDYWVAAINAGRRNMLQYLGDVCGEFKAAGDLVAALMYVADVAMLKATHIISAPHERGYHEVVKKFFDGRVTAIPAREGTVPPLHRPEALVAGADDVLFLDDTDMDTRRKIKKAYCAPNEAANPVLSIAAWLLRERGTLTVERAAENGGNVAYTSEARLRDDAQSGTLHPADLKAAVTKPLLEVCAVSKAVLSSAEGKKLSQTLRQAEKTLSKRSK
Description: Trypanosoma cruzi tyrosyl tRNA synthetase (TcYRS) _High Tyrosine SOP. Note: in the data most compounds retested in dose-response had high values. It counts as functional. The conditions noted are these: 30 µM.

In test [8] the target is T4, Tyrosyl-tRNA synthetase, putative (Trypanosoma cruzi (strain CL Brener)). Description: Trypanosoma cruzi tyrosyl tRNA synthetase (TcYRS) SOP. It counts as functional. The settings on record: 30 µM.
The target in test [9] is Chromo domain-containing protein 1 (Saccharomyces cerevisiae (strain ATCC 204508 / S288c) (Baker's yeast)) (UniProt P32657). Description: ScCHD-1 Enzyme Inhibition Assay. Note: in the data most compounds retested in dose-response had high values. It counts as functional. The conditions noted are these: 30 µM.
Chain of Chromo domain-containing protein 1 (Saccharomyces cerevisiae (strain ATCC 204508 / S288c) (Baker's yeast)) (P32657 whole entry, the tested form may be a part): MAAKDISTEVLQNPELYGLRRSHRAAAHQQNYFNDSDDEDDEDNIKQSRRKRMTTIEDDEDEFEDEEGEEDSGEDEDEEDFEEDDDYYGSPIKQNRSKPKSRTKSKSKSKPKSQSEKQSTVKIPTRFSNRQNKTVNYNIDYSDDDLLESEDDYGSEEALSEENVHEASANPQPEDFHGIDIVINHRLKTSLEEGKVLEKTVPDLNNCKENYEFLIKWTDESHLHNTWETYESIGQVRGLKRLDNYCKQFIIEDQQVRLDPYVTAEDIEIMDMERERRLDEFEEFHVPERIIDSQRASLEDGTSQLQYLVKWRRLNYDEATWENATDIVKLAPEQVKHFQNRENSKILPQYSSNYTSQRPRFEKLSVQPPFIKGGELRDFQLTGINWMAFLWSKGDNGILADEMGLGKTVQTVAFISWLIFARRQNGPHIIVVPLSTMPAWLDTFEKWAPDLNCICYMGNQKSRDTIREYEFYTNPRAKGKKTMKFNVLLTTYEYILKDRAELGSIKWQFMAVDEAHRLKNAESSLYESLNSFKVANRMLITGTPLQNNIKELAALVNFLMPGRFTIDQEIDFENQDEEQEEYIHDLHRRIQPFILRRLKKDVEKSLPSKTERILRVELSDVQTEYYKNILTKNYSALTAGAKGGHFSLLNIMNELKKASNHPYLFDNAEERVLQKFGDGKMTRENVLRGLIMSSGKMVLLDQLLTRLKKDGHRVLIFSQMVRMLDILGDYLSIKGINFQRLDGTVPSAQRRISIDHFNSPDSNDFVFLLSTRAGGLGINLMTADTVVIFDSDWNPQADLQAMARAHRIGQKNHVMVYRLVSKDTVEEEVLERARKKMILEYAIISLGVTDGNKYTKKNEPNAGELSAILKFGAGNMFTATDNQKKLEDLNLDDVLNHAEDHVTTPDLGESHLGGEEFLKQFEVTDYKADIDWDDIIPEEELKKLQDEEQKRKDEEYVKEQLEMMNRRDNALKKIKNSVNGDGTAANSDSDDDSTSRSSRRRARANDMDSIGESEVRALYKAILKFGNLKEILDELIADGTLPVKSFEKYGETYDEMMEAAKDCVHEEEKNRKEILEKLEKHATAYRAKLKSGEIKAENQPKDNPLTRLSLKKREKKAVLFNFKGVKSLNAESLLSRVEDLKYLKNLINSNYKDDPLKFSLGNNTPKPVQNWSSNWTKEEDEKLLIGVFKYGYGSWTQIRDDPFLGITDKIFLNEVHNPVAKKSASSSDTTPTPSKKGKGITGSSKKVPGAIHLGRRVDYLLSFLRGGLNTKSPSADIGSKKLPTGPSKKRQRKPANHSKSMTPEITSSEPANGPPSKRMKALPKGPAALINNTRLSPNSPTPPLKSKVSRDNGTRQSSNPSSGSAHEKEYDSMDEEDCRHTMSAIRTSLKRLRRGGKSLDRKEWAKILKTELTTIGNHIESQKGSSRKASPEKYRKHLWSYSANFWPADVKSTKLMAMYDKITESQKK
The next test has as its system N/A. Description: Trypanosoma cruzi proteasome luciferase counter-screen. It is filed as functional. The conditions noted are these: 9.37 µM.

Molecules are shown by their SMILES. Several values for one entry are separate records, joined by “and”; a condition that tells them apart may be missing. Identical values can stand only once. For part of these data: Results with a measured potency or affinity are listed apart.

Chain of Protein translocase subunit SecA (Escherichia coli (strain K12)) (P10408 whole entry): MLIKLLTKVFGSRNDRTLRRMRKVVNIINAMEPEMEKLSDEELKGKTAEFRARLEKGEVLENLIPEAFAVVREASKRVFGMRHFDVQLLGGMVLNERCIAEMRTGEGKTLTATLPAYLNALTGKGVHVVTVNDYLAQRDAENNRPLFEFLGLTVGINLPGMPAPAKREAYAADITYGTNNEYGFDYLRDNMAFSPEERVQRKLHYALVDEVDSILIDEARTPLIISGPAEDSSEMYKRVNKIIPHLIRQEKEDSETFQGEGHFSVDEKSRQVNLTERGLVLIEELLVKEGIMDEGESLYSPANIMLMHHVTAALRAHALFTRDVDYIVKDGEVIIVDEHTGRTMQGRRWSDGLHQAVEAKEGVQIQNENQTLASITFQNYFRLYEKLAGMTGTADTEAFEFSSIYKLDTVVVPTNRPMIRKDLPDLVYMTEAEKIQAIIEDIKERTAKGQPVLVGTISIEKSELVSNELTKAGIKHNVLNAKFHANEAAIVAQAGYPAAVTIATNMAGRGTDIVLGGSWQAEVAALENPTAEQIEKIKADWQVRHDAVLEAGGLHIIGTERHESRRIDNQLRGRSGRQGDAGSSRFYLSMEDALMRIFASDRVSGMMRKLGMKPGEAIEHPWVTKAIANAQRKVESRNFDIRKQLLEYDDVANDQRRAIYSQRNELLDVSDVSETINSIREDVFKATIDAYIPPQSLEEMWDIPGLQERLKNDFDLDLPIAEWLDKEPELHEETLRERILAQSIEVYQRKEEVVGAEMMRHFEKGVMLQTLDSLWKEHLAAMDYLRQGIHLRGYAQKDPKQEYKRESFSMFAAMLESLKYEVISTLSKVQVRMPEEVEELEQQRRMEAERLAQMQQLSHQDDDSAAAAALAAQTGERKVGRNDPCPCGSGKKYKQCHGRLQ
Chain of Sialic acid-binding Ig-like lectin 9 (Homo sapiens) (Q9Y336 whole entry): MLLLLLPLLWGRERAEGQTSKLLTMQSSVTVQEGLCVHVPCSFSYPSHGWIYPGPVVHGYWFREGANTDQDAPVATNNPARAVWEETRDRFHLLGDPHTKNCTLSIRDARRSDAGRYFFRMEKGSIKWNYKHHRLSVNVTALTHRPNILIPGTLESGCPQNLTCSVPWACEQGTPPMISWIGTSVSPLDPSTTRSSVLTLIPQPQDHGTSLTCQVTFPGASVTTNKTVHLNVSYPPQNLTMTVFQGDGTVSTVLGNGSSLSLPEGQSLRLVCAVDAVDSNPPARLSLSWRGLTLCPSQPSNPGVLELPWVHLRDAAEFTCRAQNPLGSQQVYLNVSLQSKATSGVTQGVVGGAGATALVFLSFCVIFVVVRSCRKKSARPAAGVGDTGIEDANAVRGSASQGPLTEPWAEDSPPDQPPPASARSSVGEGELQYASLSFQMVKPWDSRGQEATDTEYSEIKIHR

Take `COc1cc(C(=O)N(CCC#N)Cc2ccccn2)cc(OC)c1C`: the Percent Effect was -4.24% in test [1]; -2.67% in [2]; -4.3% in test [3]; 14.4% in test [4]; 7.89% in the test on Trypanosoma cruzi; 2.7% in test [5] (30 µM). Also, the Percent Effect in test [5] (33.3 µM) was -1.04%; in [6], 0.523%; in the test listed under Homo sapiens it was 6.76%; in test [7] it was -0.546%; in test [8], 3.7%; in [9], -3.63%.

In the case of `COc1ccc(-c2nc(CN3CC(n4nc(C)cc4C)C3)no2)cc1`, the Percent Effect in [1] is -4.78%; in [2] it was -5.2%; in test [3] it was 0.251%; in [4], -0.396%; in the test on Trypanosoma cruzi, -6.79%; in test [5] (30 µM) it was 2.7%. Also, the Percent Effect in test [5] (33.3 µM) came out at 17.9%; in test [6], 14.5%; in the test listed under Homo sapiens, 15.2%; in [7], 2.15%; in [8], 1.24%; in [9], 1.8%.

Take `CN(Cc1cccnc1)C1CC2(CCN(c3ccccn3)CC2)C1`: the Percent Effect is -2.7% in test [1]; 13.3% in test [2]; 11% in test [3]; -6.68% in test [4]; -5.12% in the test with Trypanosoma cruzi; 3.78% in test [5] (30 µM). The Percent Effect in test [5] (33.3 µM) is -1.17%; in test [6], 3.26%; in the test listed under Homo sapiens it was 27.4%; in [7] it was 7.45%; in test [8], 16.7%; in test [9], -5.79%.

For `c1cc(OCc2ccc3c(c2)OCCO3)ccc1CNC1CC1`, the Percent Effect in test [1] was 5.92%; in test [2], 0%; in test [3], 13.6%; in test [4], -13.3%; in the test with Trypanosoma cruzi, -7.3%; in test [5] (33.3 µM), -5.92%. Further, the Percent Effect was 91.2% and 90% and 88.4% in [6]; 63.7% and 65.3% in the test with N/A; 23% in the test filed under Homo sapiens; -2.13% in [7]; 5.2% in test [8]; -5.94% in test [9].

Turning to `CC(=O)NC(C)CC(=O)NCc1cccnc1Oc1ccccc1C` (stereo not given), the Percent Effect in test [1] was -2.11%; in test [2], 9.72%; in [3] it was -0.172%; in test [4], -2.33%; in the test with Trypanosoma cruzi, -1.26%; in [5] (30 µM) it was 1.62%. The Percent Effect in test [5] (33.3 µM) is 6.18%; in test [6], 11.6%; in the test filed under Homo sapiens, -9.66%; in [7], 8.42%; in [8], 12.8%; in test [9], -3.08%.

As to `O=C(N[C@@H]1CN(Cc2ccsc2)[C@@H]2CCCO[C@@H]21)C1CC1`, the Percent Effect in test [1] was -8.12%; in test [2], 18.7%; in [3], -4.7%; in [4], 2.36%; in the test with Trypanosoma cruzi it was -0.193%; in test [5] (33.3 µM) it was -57.9%. Moreover, the Percent Effect in test [6] is 37.3% and 23.2% and 22.2%; in the test on N/A, 7.24% and 10.5%; in the test listed under Homo sapiens it was -2.14%; in [7] it was 4.17%; in test [8] it was 17.5%; in test [9] it was -7.56%.

`O=c1[nH]c2c(c(=O)n1C1CCCCC1)CCC2Nc1ccccc1` (stereo not given): the Percent Effect is -1.62% in test [1]; -4% in [2]; -24.6% in test [3]; -0.297% in test [4]; 0.393% in the test with Trypanosoma cruzi; -11.3% in [5] (30 µM). In addition, the Percent Effect in test [5] (33.3 µM) was 1.58%; in [6], 9.8%; in the test listed under Homo sapiens, 11.8%; in [7] it was -1.06%; in test [8] it was 0%; in [9], 0.309%.

For `CCCC(NC(=O)c1cc(C)n(C2CC2)c1C)c1nnn[nH]1` (stereo not given), the Percent Effect in [1] is -6.85%; in test [2], 8%; in test [3], -2.47%; in [4], 18.2%; with Trypanosoma cruzi, 6.13%; in [5] (33.3 µM) it was 11.5%. Besides, the Percent Effect in test [6] was 41.1% and 40.1% and 33.4%; with N/A it was 13.1% and 10.6%; in the test filed under Homo sapiens it was 14.1%; in test [7] it was 8.2%; in test [8] it was 11.1%; in [9] it was -4.79%.

With `Cc1cnn(CC2CN(c3cnc4ccccc4n3)CCO2)c1` (stereo not given), the Percent Effect in [1] was -8.32%; in test [2], 15.2%; in [3] it was 2.77%; in [4], 14.7%; in the test with Trypanosoma cruzi, 12%; in [5] (33.3 µM) it was -4.56%. In addition, the Percent Effect is 38.1% and 39.2% and 44.7% in test [6]; 20.3% and 14.5% with N/A; 14.6% in the test filed under Homo sapiens; 4.43% in test [7]; 21.5% in test [8]; -12.5% in test [9].

For `CC1CCN(S(=O)(=O)c2cccn(CC(=O)NC3CCCC3)c2=O)CC1`, the Percent Effect in test [1] was -2.96%; in test [2] it was 5.48%; in test [3], -5.65%; in test [4], -2%; with Trypanosoma cruzi, -5.68%; in test [5] (30 µM), 2.7%. For the same compound, the Percent Effect was 0.455% in [5] (33.3 µM); 17.2% in [6]; 4.13% in the test filed under Homo sapiens; 3.23% in [7]; 10% in [8]; -2.6% in test [9].

For the origin of these results see ChEMBL document CHEMBL3988442, “University of Dundee, Small-Polar-MMV Screening Library” (2021).
